# Targets with a hit are over-represented here; the source holds about 8,800 in all. About 0.5% of all pairs of compound and target were hits. Values without a mark were called inactive.
# Columns and labels:
# Assay in all cases: log2 fold change, soluble protein after heating vs DMSO (PISA); higher = thermal stabilisation; K562 lysate, 10 uM; active = over 0.2 and 3.5 SD of the protein, either way, in both replicates (recomputed)
# lapatinib = compound: CS(=O)(=O)CCNCc1ccc(-c2ccc3ncnc(Nc4ccc(OCc5cccc(F)c5)c(Cl)c4)c3c2)o1 [lapatinib]
# Outline: (§1)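 Thermal stability, expressed as log-two fold change relative to solvent controls, is given from duplicates. Crude K562 extract in PBS pH 7.4 with 1 mM MgCl2, at 1 mg/mL protein, was treated with 10 μM compound for 30 min and heated in aliquots for 3 min across 48°C-58°C. After pooling, adjustment to 0.5% NP-40 at 4°C and centrifugation at 21,000xg for 90 min, supernatant protein was measured by TMTpro 16plex LC-MS/MS with channel sums equalised.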
# pictilisib = compound: CS(=O)(=O)N1CCN(Cc2cc3nc(-c4cccc5[nH]ncc45)nc(N4CCOCC4)c3s2)CC1 [pictilisib]
# Outline: as §1
# crizotinib = compound: C[C@@H](Oc1cc(-c2cnn(C3CCNCC3)c2)cnc1N)c1c(Cl)ccc(F)c1Cl [crizotinib]
# Outline: as §1
# [1] = compound: C[C@H](C1=CC=C(C=C1)C(=O)NC2=C3C=CNC3=NC=C2)N
# Outline: as §1
# duvelisib = compound: C[C@H](Nc1ncnc2nc[nH]c12)c1cc2cccc(Cl)c2c(=O)n1-c1ccccc1 [duvelisib]
# Outline: as §1
# gandotinib = compound: Cc1cc(Nc2cc(CN3CCOCC3)c3nc(C)c(Cc4ccc(Cl)cc4F)n3n2)n[nH]1 [gandotinib]
# Outline: as §1
# tozasertib = compound: Cc1cc(Nc2cc(N3CCN(C)CC3)nc(Sc3ccc(NC(=O)C4CC4)cc3)n2)n[nH]1 [tozasertib]
# Outline: as §1
# doramapimod = compound: Cc1ccc(-n2nc(C(C)(C)C)cc2NC(=O)Nc2ccc(OCCN3CCOCC3)c3ccccc23)cc1 [doramapimod]
# Outline: as §1
# bafetinib = compound: Cc1ccc(NC(=O)c2ccc(CN3CC[C@H](N(C)C)C3)c(C(F)(F)F)c2)cc1Nc1nccc(-c2cncnc2)n1 [bafetinib]
# Outline: as §1
# [2] = compound: Cc1cccc(CC(=O)N2CCc3c2ccc(-c2cn(C)c4ncnc(N)c24)c3F)n1
# Outline: as §1
# nilotinib = compound: Cc1cn(-c2cc(NC(=O)c3ccc(C)c(Nc4nccc(-c5cccnc5)n4)c3)cc(C(F)(F)F)c2)cn1 [nilotinib]
# Outline: as §1
# [3] = compound: Cc1nc(Nc2n[nH]c3c2CN(C(=O)N[C@H](CN(C)C)c2ccccc2)C3(C)C)c2sccc2n1
# Outline: as §1
# dasatinib = compound: Cc1nc(Nc2ncc(C(=O)Nc3c(C)cccc3Cl)s2)cc(N2CCN(CCO)CC2)n1 [dasatinib]
# Outline: as §1
# [4] = compound: Cc1ncc(-c2ccnc(Nc3ccc(S(C)(=O)=O)cc3)n2)n1C(C)C
# Outline: as §1
# [5] = compound: Cn1cc(-c2ccc3c(c2)CCN3C(=O)Cc2cccc(C(F)(F)F)c2)c2c(N)ncnc21
# Outline: as §1
# quisinostat = compound: Cn1cc(CNCC2CCN(c3ncc(C(=O)NO)cn3)CC2)c2ccccc21 [quisinostat]
# Outline: as §1
# tipifarnib = compound: Cn1cncc1[C@@](N)(c1ccc(Cl)cc1)c1ccc2c(c1)c(-c1cccc(Cl)c1)cc(=O)n2C [tipifarnib]
# Outline: as §1
# [6] = compound: NC(=O)Nc1cc(-c2cccc(F)c2)sc1C(=O)N[C@H]1CCCNC1
# Outline: as §1
# [7] = compound: NC(=O)c1cnc(N[C@@H]2CCCC[C@@H]2N)nc1Nc1cccc(-n2nccn2)c1
# Outline: as §1
# [8] = compound: NC1(c2ccc(-c3nc4ccn5c(=O)[nH]nc5c4cc3-c3ccccc3)cc2)CCC1
# Outline: as §1
# Chain of UniProt P23677 (P23677 whole entry, looked up): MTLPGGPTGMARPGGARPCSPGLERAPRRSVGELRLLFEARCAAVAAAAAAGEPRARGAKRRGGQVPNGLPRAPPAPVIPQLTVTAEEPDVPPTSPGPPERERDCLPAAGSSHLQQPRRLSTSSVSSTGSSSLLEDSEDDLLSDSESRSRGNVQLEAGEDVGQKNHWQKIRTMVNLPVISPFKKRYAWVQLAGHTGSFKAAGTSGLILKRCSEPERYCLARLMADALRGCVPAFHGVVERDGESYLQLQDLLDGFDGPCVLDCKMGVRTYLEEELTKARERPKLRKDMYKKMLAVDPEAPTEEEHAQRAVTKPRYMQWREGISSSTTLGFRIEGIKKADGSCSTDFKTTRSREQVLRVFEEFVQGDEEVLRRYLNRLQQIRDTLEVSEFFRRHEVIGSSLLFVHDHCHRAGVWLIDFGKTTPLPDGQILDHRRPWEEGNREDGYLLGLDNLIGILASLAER
# Chain of UniProt Q96EW2 (Q96EW2 whole entry, looked up): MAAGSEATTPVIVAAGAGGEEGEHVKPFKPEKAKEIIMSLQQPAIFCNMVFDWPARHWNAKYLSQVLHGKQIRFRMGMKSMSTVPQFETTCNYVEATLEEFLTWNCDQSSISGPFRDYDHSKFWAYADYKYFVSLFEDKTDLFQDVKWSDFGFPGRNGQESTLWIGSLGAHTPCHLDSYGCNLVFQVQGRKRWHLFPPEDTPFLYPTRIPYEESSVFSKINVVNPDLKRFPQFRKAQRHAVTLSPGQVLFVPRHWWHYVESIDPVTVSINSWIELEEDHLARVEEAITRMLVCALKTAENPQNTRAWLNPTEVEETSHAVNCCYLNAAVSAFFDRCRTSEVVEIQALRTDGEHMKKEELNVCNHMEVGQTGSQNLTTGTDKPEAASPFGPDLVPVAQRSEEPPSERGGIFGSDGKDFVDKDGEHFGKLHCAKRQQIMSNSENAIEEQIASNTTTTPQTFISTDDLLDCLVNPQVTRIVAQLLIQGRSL
# Chain of UniProt Q9Y2X7 (Q9Y2X7 whole entry, looked up): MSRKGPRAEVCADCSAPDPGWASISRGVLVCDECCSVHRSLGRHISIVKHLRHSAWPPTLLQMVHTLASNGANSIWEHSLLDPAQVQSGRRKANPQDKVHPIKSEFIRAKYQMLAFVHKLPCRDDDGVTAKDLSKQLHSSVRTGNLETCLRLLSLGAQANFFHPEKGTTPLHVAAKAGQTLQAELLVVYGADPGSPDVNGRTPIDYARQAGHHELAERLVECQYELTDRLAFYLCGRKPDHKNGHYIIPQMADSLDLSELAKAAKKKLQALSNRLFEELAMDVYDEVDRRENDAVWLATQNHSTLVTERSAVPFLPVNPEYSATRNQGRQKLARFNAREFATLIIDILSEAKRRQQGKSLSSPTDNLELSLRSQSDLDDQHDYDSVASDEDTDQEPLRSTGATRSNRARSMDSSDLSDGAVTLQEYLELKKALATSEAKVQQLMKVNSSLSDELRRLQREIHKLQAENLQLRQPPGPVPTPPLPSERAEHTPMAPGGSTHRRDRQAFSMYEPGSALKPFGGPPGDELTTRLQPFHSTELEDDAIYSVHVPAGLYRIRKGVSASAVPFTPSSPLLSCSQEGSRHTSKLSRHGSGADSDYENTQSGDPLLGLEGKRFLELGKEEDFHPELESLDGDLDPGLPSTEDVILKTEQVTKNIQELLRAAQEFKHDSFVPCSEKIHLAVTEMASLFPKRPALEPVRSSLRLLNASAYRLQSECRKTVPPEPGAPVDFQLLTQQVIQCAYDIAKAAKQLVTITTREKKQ
# Chain of UniProt Q3T8J9 (Q3T8J9 whole entry, looked up): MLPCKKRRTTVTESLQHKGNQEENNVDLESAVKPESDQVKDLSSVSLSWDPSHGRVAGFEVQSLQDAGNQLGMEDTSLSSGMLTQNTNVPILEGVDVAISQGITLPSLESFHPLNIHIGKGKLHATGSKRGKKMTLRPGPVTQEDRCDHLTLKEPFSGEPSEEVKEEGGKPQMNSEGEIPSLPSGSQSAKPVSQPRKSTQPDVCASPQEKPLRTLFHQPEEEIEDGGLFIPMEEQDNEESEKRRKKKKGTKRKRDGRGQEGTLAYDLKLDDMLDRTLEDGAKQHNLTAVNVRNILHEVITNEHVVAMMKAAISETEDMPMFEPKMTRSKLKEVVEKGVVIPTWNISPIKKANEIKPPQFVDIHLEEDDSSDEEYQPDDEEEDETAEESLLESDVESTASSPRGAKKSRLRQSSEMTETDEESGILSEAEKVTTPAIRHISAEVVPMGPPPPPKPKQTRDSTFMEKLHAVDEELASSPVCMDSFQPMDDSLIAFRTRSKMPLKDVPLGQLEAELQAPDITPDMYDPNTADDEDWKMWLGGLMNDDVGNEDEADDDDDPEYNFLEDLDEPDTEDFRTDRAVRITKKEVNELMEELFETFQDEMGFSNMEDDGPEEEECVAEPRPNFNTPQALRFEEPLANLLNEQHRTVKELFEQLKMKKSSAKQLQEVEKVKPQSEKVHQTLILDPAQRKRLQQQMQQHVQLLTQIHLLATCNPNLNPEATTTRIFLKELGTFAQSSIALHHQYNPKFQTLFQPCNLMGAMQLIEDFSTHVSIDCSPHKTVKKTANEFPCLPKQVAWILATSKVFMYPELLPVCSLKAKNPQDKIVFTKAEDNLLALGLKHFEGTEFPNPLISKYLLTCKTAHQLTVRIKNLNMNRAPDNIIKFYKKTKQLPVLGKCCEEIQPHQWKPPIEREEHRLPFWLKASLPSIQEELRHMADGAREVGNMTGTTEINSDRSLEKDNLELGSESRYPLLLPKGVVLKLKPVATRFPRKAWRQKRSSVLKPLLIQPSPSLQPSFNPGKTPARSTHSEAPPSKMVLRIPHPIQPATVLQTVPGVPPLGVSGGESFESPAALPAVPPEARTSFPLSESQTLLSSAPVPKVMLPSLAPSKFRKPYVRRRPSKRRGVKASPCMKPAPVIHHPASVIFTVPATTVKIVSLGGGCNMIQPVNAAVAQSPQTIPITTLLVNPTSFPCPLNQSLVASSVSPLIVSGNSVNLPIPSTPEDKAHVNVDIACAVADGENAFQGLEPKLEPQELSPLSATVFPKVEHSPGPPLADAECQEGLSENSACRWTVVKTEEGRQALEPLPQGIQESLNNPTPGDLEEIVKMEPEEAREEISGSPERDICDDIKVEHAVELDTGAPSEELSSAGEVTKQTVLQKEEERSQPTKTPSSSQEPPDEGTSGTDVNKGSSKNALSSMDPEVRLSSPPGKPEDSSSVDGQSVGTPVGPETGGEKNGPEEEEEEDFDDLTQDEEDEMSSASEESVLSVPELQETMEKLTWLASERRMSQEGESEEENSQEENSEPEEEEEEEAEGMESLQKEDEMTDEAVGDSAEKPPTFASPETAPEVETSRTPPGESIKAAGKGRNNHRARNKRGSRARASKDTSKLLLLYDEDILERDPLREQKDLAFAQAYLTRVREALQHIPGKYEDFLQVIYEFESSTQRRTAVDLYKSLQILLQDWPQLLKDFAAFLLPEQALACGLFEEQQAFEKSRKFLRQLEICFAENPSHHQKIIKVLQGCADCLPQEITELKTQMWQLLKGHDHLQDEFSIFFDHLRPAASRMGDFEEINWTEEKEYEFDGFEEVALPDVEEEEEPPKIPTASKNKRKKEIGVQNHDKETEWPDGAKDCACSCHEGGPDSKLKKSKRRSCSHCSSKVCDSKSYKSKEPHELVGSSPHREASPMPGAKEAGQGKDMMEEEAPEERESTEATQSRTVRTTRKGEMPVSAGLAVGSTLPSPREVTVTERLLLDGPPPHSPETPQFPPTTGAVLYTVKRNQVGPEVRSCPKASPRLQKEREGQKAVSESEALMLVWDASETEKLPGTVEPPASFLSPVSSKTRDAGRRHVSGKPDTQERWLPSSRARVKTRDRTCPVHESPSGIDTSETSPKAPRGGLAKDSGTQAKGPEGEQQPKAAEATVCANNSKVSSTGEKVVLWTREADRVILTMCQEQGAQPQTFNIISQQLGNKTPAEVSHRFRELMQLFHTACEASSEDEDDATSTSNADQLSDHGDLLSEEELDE
# Chain of UniProt P09429 (P09429 whole entry, looked up): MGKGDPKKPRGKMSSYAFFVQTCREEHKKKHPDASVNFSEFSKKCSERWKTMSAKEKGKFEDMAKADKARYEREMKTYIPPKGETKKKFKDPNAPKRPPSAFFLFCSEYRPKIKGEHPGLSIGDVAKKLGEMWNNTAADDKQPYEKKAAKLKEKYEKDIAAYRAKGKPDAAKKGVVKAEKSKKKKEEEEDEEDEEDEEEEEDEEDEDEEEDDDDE
# Chain of UniProt P13598 (P13598 whole entry, looked up): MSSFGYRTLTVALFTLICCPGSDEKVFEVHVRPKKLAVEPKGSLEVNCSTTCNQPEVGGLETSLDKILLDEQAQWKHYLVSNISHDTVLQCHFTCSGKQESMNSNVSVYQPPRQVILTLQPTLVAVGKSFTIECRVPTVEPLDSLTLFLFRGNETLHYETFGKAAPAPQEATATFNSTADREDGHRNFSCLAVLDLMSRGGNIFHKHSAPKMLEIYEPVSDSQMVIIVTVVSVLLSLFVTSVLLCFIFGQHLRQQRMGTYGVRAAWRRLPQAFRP
# Chain of UniProt Q8NEC7 (Q8NEC7 whole entry, looked up): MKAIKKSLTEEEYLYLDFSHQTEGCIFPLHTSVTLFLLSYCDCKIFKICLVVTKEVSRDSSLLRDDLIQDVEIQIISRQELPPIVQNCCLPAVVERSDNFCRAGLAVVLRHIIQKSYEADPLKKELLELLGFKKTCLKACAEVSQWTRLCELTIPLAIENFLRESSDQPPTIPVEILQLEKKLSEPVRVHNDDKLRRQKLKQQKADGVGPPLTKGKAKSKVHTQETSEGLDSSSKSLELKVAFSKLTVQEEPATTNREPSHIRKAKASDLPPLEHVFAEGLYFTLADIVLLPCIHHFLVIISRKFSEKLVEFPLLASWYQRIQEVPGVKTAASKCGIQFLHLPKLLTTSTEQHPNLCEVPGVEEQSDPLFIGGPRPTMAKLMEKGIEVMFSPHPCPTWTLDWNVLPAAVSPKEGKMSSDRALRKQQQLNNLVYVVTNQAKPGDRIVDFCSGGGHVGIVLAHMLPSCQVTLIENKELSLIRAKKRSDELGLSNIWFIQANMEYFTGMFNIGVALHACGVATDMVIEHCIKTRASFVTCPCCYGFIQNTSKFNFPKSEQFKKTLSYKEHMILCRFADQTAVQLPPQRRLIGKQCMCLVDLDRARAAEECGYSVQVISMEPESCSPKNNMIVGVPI
Target,log2 fold change (lapatinib),log2 fold change (pictilisib),log2 fold change (crizotinib),log2 fold change [1],log2 fold change (duvelisib),log2 fold change (gandotinib),log2 fold change (tozasertib),log2 fold change (doramapimod),log2 fold change (bafetinib),log2 fold change [2],log2 fold change (nilotinib),log2 fold change [3],log2 fold change (dasatinib),log2 fold change [4],log2 fold change [5],log2 fold change (quisinostat),log2 fold change (tipifarnib),log2 fold change [6],log2 fold change [7],log2 fold change [8]
GON4L (UniProt Q3T8J9),0.006,-0.04,-0.05,-0.066,-0.045,0.391,-0.054,-0.011,-0.07,0.01,0.003,0.012,0.025,0.067,0.041,-0.061,-0.01,0.019,-0.02,0.022
HSPBAP1 (UniProt Q96EW2),-0.074,-0.014,-0.111,-0.076,0.022,0.15,-0.025,0.125,0.052,-0.141,0.1,0.039,0.011,0.14,0.213,-0.07,0.056,0.024,-0.056,0.032
GIT1 (UniProt Q9Y2X7),0.029,-0.007,-0.015,0.009,-0.08,-0.076,-0.002,-0.004,-0.047,-0.007,0.03,-0.062,-0.05,-0.042,0.036,-0.045,-0.086,0.035,-0.007,-0.026
IMPDH2 (UniProt H0Y4R1),0.074,-0.133,0.19,-0.056,0.011,0.16,-0.028,0.028,0.022,0.065,0.106,-0.012,0.004,0.014,-0.066,-0.153,-0.09,0.02,-0.01,–
ICAM2 (UniProt P13598),-0.008,-0.08,-0.002,0.293 (active),-0.035,-0.04,-0.01,-0.014,0.013,-0.075,0.081,-0.077,0.013,0.012,-0.035,0.007,-0.016,-0.018,-0.004,0.018
ITPKA (UniProt P23677),-0.043,-0.055,-0.012,-0.012,-0.038,-0.012,0.051,0.016,-0.043,0.051,-0.005,0.045,-0.064,-0.001,-0.002,-0.026,-0.001,0.044,0.021,-0.027
KDM6A (UniProt O15550),0.033,0.046,0.003,-0.028,0.032,0.009,0.01,0.022,0.002,0.013,0.009,0.033,0.041,-0.009,0.015,-0.062,-0.031,0.002,-0.017,0.009
GSTCD (UniProt Q8NEC7),-0.006,-0.015,-0.037,-0.058,0.09,0.036,-0.037,0,-0.053,0.01,0.039,-0.04,-0.003,-0.005,-0.098,-0.053,0.01,0.08,-0.014,-0.008
HMGN4 (UniProt O00479),0.038,-0.044,0.047,1.19 (active),-0.074,-0.421,0.078,-0.163,0.6,-0.551,0.049,-0.072,0.192,0.009,0.003,0.171,0.001,-0.019,0.012,-0.028
HMGB1 (UniProt P09429),0.017,0.02,-0.024,0.304 (active),0.028,-0.097,0.03,-0.014,0.079,-0.154,0.056,-0.002,0.03,0.064,-0.03,0.108,0.026,-0.021,0,-0.011
INPP4A (UniProt Q96PE3),-0.028,-0.116,-0.024,-0.086,0.025,0.003,0.065,0.014,0.132,0.128,0.012,-0.021,0.028,0.005,0.123,-0.03,0.03,0.032,0.015,0.032
HNRNPM (UniProt P52272),-0.001,0.063,0.025,-0.011,-0.022,0.02,-0.019,-0.113,-0.029,0.053,0.022,-0.043,-0.109,-0.05,0.01,0.055,-0.112,0.054,-0.002,0.053
GRK2 (UniProt P25098),-0.063,0.015,-0.038,0.024,0.017,0.077,-0.02,0.033,-0.017,-0.035,0.001,0.393 (active),-0.058,0.01,0,0.034,-0.001,0.397 (active),0.043,-0.027
HK1 isoform 2 (UniProt P19367),0,-0.009,-0.023,-0.026,-0.033,-0.051,0.038,0.039,-0.023,0.029,0.011,0,-0.026,-0.005,-0.008,-0.013,0.007,0.008,-0.005,0
HADHB (UniProt P55084),0.1,0.067,0.073,-0.041,0.037,0.138,0.016,0.218,0.014,-0.093,0.052,-0.028,-0.026,0.022,0.066,-0.064,0.028,-0.122,-0.076,0.073
ISOC2 (UniProt Q96AB3),-0.036,0.038,0.023,0.05,-0.038,-0.076,-0.065,-0.014,-0.058,0.095,0.012,0.022,0.026,0.091,0,-0.053,-0.017,-0.05,-0.045,-0.036
